Source: PubChem (National Center for Advancing Translational Sciences (NCATS))
An excerpt weighted towards active compounds, which were near 3.3% of everything screened.
PI5P4K alpha inh: PI5P4K alpha (human) kinase inhibition; PI5P4Kalpha enzyme, ADP-Glo luminescence, 60 min; hits give low values; P48426; 330,000 tested, 1.2% active; max response, %; active = max response of -50% or lower; inconclusive = between -30% and -50%; inactive = -30% or higher; note: value at the top dose of about 77 µM
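qHTS, 1536-well: enzyme/substrate mix, compound by pin tool, 5 microM ATP final; RT 60 min; ADP-Glo reagents 1 (45 min) then 2 (30 min); luminescence.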
USP2a inh: USP2a (human) protease inhibition; O75604; USP2 core, Ub-CHOP2 coupled fluorogenic reporter, 485/531; Potency, µM (highest dose often 38.3 µM), inactives show at the highest dose activity change, negative = inhibition, actives largely listed as inhibitors; 330,000 tested, 0.01% active;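 note: potency is the fitted concentration of half-maximal effect; plate controls were DMSO wells for no effect and full inhibition by NEM control for full effect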
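Cell-free coupled assay: 10nM USP2 core preincubated 30min RT with compound in Tris-HCl pH 8.0/CaCl2/CHAPS buffer, then 25nM Ub-CHOP2 and 25nM reporter substrate; fluorescence (Ex 485/Em 531) read after 60min RT, normalized to NEM inhibition, concentration-response curves fitted.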
USP1 inh: USP1/UAF1 (human) deubiquitinase inhibition; O94782; recombinant USP1/UAF1, Ub-Rhodamine cleavage fluorescence; Potency, µM (highest dose often 57.1 µM), inactives show at the highest dose activity change, negative = inhibition, actives largely listed as inhibitors; 390,000 tested, 0.23% active; AID 743255; note: potency is the fitted concentration of half-maximal effect; nearly all actives have a fitted effect of over 60% in size
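USP1/UAF1 complex at 1 nM was preincubated with compound for 15 min at room temperature, then Ub-Rho substrate (150nM final) was added. Fluorescence (480/540 nm) was read kinetically, 6 reads every 60 seconds.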
WRN helicase inh: blocks human WRN helicase; WRN helicase unwinding, fluorescent forked duplex, kinetic; Potency, µM (doses to about 114 µM), for the others: top-dose activity change, negative = inhibition, actives largely listed as inhibitors; 360,000 tested, 0.46% active; note: potency is the fitted concentration of half-maximal effect; nearly all actives have a fitted effect of over 55% in size
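Primary qHTS, 1536-well format. 20 nM WRN + compound, 15 min RT; start with 100 nM forked fluorophore/quencher duplex, 2 mM ATP (final); kinetic read ex 525/em 598 nm.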
PLK1 PBD block: blocks phosphopeptide binding to human PLK1 polo-box domain; Potency, µM, for the others: max response, negative = inhibition, usual class: inhibitors; 360,000 tested, 2.8% active; Plk1 PBD binding of FITC phosphopeptide, fluorescence polarization; note: potency is the fitted concentration of half-maximal effect; series mostly up to about 57 µM; nearly all actives have a fitted effect of over 65% in size
Target sequence (P53350 whole entry, looked up, the tested form may be a part): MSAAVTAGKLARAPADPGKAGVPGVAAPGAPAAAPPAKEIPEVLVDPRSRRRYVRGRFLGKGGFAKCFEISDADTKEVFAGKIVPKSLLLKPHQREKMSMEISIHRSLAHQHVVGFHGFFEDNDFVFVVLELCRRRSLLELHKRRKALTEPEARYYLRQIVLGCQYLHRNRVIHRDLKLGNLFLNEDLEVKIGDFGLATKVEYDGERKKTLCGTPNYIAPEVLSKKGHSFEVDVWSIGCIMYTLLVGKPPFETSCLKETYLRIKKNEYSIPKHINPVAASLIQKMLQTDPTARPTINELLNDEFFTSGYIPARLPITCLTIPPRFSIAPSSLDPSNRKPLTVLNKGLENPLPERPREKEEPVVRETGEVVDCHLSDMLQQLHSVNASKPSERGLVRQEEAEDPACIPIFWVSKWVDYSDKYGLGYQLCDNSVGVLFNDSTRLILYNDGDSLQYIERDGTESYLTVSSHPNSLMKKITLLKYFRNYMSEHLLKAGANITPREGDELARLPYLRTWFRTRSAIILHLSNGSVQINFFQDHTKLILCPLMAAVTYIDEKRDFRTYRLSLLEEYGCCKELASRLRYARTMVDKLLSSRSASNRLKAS
* hit, by the source's call; ? = inconclusive; / = not tested or not shown; ! = not active in a repeat; [ ] = remark or other dose. Unless noted, calls come from the whole dose curve; as a rule, active = well fitted curve in the direction sought with a large enough effect; inconclusive = small, poorly fitted or top-dose-only effect, or another doubt; inactive = no such curve, though single readings can be large; an effect the other way counts as inactive or inconclusive. Unless noted, % is set by controls: 0 for no effect and ±100 for the full control effect.

SMILES	PI5P4K alpha inh	USP2a inh	USP1 inh	WRN helicase inh	PLK1 PBD block
O=C(NCc1ccncc1)C1CCCCC1	-12	3%	-4%	3%	27µM*
COc1cccc(/C=N/NC(=O)C(C)n2nnc3ccccc32)c1 (centres undefined)	-22	-3%	-2%	-27%	19µM*
Cc1ncc(CO)c(/C=N/NC(=S)Nc2cccc(Cl)c2)c1O	-29	3%	-14%	-6%	21µM*
COc1ccc(C(c2c(O)cc(C)n(Cc3ccco3)c2=O)N2CCCCC2)cc1OC (centres undefined)	/	/	-9%	/	/
CC(C)(C)Cc1nnc(NS(=O)(=O)c2ccccc2)s1	-10	-3%	-5%	-14%	27µM*
CCC(=O)N1CCc2cc(Br)cc(S(=O)(=O)CCC(=O)NCCc3cccc(C)c3)c21	/	/	-20%	/	/
O=C(COc1ccc([N+](=O)[O-])cc1)Nc1ccc2c(c1)nc1n2CCOC1	?	5%	-15%	-4%	3µM*
CCCCS(=O)(=O)Nc1ccc(C)cn1	-22	2%	-24%	-9%	21µM*
COc1cc(C=C2C(=O)OC(C)(C)OC2=O)ccc1OCC(=O)Nc1ccccc1	5	2%	-22%	2%	19µM*
CCN(Cc1ccccc1)c1ccc(/C=N/NS(=O)(=O)c2ccc(C)c([N+](=O)[O-])c2)cc1	6	1%	-6%	-30%	24µM*
Oc1c(Br)cc(Br)cc1/C=N/c1nc2c(s1)CCCC2	-54*	/	-20%	?	?
O=C(Nc1ccc(-c2n[nH]c(=S)o2)cc1)c1ccccc1	-63*	-1%	-23%	-8%	?
CCCC[C@]12Cc3ccccc3[C@H](O1)C1=C(O2)C(=O)c2ccccc2C1=O	/	-1%[7.66 µM]	/	/	/
Cc1c(C(=O)N(Cc2ccco2)Cc2ccccc2Cl)oc2ccc(F)cc12	/	/	-16%	/	/
CN(/N=C/c1ccc(-c2ccc([N+](=O)[O-])cc2)o1)c1ccccc1	10	10%	-9%	-2%[57.1 µM]	15%
O=S(=O)(c1ccc(F)cc1)N1CCC(n2c(C(F)(F)F)nc3cccnc32)CC1	/	/	-17%	/	/
CC(C)C[C@H](NC(=O)C1CC(=O)N(c2ccc(F)cc2)C1)C(=O)N1CCCCC1 (some centres undefined)	3	-1%	-8%	12%	-2%
N#CC1=C(N)Oc2cc(O)ccc2C1c1ccc(Br)s1 (centres undefined)	?	-1%	-9%	-21%	30µM*
CS(=O)(=O)c1ccc(N)c(SSc2cc(S(C)(=O)=O)ccc2N)c1	-81*	2%	-11%	-1%	0.95µM*
O=C(CSc1nc2ccccc2s1)CSc1nc2ccccc2s1	/	0%	?	-16%[57.1 µM]	-6%
CCN(CC)CCOC(=O)c1ccc(N/C=C(/C#N)c2nc(-c3ccc4c(c3)OCO4)cs2)cc1	-53*	1%	?	-27%	9%
CCCOc1ccc(N)cc1N	-65*	0%	?	56µM*	?
COc1cc(/C=C2/C(=N)N3C(=NC2=O)SN=C3S(C)(=O)=O)ccc1OS(=O)(=O)c1ccccc1	/	-1%	/	/	/
Cc1cccc(-c2nsc(SCC(=O)N3CCCC3)n2)c1	/	-1%	-14%	4%	?
NS(=O)(=O)c1ccc(NC(=S)NCC2CCCO2)cc1 (centres undefined)	-25	1%	-20%	-10%	24µM*
SMILES	PI5P4K alpha inh	USP2a inh	USP1 inh	WRN helicase inh	PLK1 PBD block
CCN(CC)CCC(=O)c1ccc(F)cc1	0	-1%	-14%	-2%	11µM*
CCOC(=O)c1c(C)c(C(=O)NCc2ccco2)c(C)n1Cc1ccccc1	/	-1%	-17%	-16%[57.1 µM]	27µM*
CCC1(c2ccccc2)NC(=O)N(CC(=O)Nc2ccc3c(c2)CCC3)C1=O (centres undefined)	1	/	1%	-6%	-2%
CC(=O)N1c2ccc(S(=O)(=O)N3CCCC(C(=O)N4CCCC(C)C4)C3)cc2CC1C (centres undefined)	2	1%	-6%	5%	-17%
CC(C)Oc1cc2oc(=O)c3c(c2cc1Cl)CCC3	5	1%	-7%	-5%	-8%
O=C(O)c1cc([N+](=O)[O-])cc2ccccc12	0	/	-11%	10%	19µM*
Cc1ccc(S(=O)(=O)n2nc(C)c(C#N)c2N)cc1	-10	1%	-1%	-15%	27µM*
COc1ccc(Cc2nnc(NC(=O)Nc3ccc(F)cc3)s2)cc1OC	-18	-9%	-19%	8%	19µM*
Cn1cc(P(=O)(N2CCOCC2)N2CCOCC2)cc1P(=S)(N1CCOCC1)N1CCOCC1	-2	0%	-11%	0%	11µM*
CC(=NNC(=O)c1cccc(S(=O)(=O)N2CCCC2)c1)c1ccccc1	-1	4%	-17%	4%	0%
Cc1cc(/C=C2\C(=N)N3C(SCc4ccccc4)=NSC3=NC2=O)c(C)n1Cc1ccccc1	/	2%	-18%	-4%	-25%
CN1CCc2cccc3c2[C@H]1Cc1ccc(O)c(O)c1-3	-56*!	-1%	-11%	-16%	38µM*!
O=c1cc(-c2ccccc2)oc2cc(O)c(O)c(O)c12	-74*	-1%	-10%	?	-26%
Brc1ccc(-c2ccc(CNCCSc3nnnn3-c3ccccc3)o2)cc1	/	/	-25%	/	/
COc1ccc(C(=O)N/N=C/c2ccc(N3CCOCC3)s2)cc1OC	-5	0%	-18%	-8%	-12%
O=C(NCCc1ccccc1)c1c(O)c2cccc3c2n(c1=O)CC3	3	1%	2%	-9%	-8%
CCOc1ccc2c(c1)nc(SCC(=O)c1ccc(Br)s1)n2C	/	0%	-10%	-11%	30µM*
CCN(c1ccccc1)c1cc(C)nc2nc(C)nn12	1	1%	-6%	6%	-4%
COc1ccc(C(=O)NC(=S)Nc2cccnc2)cc1[N+](=O)[O-]	-3	1%	-1%	-12%	-12%
O=C(C=Cc1ccccn1)c1ccccc1O	2	/	10%	-7%	21µM*
Cc1ccc(/C=N/NC(=O)NC2CCCCC2)o1	-1	0%	-2%	1%	0%
O=C(/C=C/c1cc(Br)ccc1O)c1ccco1	-14	8%	?	-29%	27µM*
CCn1c(CC(=O)Nc2ccccc2Cl)nnc1SCC(=O)NC1CCCC1	0	1%	-2%	4%	-7%
C/C(N)=C(/C#N)C(=O)COC(=O)C1Cc2ccccc2CN1S(C)(=O)=O (centres undefined)	-59*!	-7%	-7%	-32%	-15%
Cc1ccc(CNC(=O)C(=O)NCC(c2cccs2)S(=O)(=O)c2cccs2)cc1 (centres undefined)	/	/	-24%	/	/
Cc1ccc(/C=C/C(=O)O)cc1S(=O)(=O)Nc1ccccc1C(=O)O	-53*	2%	-15%	2%[11.6 µM]	-25%
O=c1c(-c2ccc(Br)cc2)[n+]([O-])c2ccccc2n1OCc1ccccn1	6	1%	-7%	-8%[57.1 µM]	24µM*
Cc1ccc(C(c2c(O)nc3n(c2=O)CCS3)c2c(O)nc3n(c2=O)CCS3)cc1	-27	2%	-2%	?	17µM*
